FLuc modulator = counter-screen for miR-21 project: firefly luciferase inhibitors or activators; P08659; purified FLuc, Km substrates, luminescence inhibition; Potency, µM (top dose mostly 57.5 µM), for inactives: top-dose activity change, negative = inhibition, most hits filed as inhibitors; 6.9% of 360,000 active;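 further: plate controls were vehicle for no effect and reference inhibitor for full effect; nearly all actives have a fitted effect of over 55% in size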
Target sequence (P08659 whole entry, looked up): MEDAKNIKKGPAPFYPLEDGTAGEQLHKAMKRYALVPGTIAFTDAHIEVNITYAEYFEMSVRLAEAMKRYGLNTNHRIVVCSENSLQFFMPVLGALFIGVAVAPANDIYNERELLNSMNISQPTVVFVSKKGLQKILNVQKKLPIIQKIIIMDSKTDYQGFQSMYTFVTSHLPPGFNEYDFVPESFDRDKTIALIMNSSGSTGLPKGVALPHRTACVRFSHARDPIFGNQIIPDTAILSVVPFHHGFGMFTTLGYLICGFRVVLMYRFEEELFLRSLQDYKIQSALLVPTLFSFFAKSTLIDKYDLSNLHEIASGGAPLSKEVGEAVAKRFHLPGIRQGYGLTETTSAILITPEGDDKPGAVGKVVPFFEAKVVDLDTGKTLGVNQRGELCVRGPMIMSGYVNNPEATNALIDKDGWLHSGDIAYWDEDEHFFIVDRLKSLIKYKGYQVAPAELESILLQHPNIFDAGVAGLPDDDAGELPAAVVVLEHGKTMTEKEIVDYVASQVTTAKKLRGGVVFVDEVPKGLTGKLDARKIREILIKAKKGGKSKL
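Purified P. pyralis luciferase (10nM final) with 10uM D-luciferin and 10uM ATP (Km levels) in 50mM Tris acetate pH 7.5, 10mM Mg acetate, 0.01% Tween-20, 0.05% BSA; qHTS 6-point titration, ~60 µM downward; luminescence read.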
ELG1 repair inh = inhibitors of ELG1-dependent DNA repair in HEK293T cells; Potency, µM (series often up to 46.1 µM), without a hit: at the highest dose activity change, negative = inhibition, most hits filed as inhibitors; AID 504467; HEK293T ELG1-luciferase reporter, luminescence, 16 h; DNA damage induced by 5-fluorouridine; 2.3% of 330,000 active; further: on the % scale 0 is the no-effect control and ±100 the full control effect; nearly all actives have a fitted effect of over 55% in size
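Quantitative HTS, concentration-response format. 2,000 cells/well co-treated with 5-fluorouridine and compound, 16 hr in 5% CO2 at 37 °C; ONE-Glo luminescence read after 30 min.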
NPC1 prom act = NPC1 promoter activation | Huh7 NPC1 promoter luciferase reporter, 24 h | Potency, µM (titrated, usually from 9.22 µM), for inactives: at the top dose activation, hits mostly activators | 2.4% of 320,000 active | AID 485313; further: % of control where 0% means no effect; nearly all actives have a fitted effect of over 60% in size
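Readout is luciferase luminescence, reflecting NPC1 promoter activation in stably transfected Huh7 cells after 24 h compound exposure at 37 °C in reduced-serum medium with 10% FBS.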
ELG1 genotox = inducers of genotoxicity in HEK293T ELG1-luciferase cells; HEK293T ELG1-luciferase reporter, luminescence, 16 h; Potency, µM (series often up to 46 µM), inactives show top-dose activity change, positive = activation, most hits filed as activators; 1.3% of 330,000 active; further: % of control where 0% means no effect; nearly all actives have a fitted effect of over 60% in size
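Cells (2,000/well) expressing the ELG1-luciferase fusion are dosed by pin tool and kept 16 hr at 37 °C, 5% CO2. Signal comes from ONE-Glo luciferase reagent after 30 min at room temperature.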
Rab9 promoter act = Rab9 promoter activation. Huh7 Rab9 promoter-luciferase reporter, luminescence, 24 h. Potency, µM (top dose mostly 9.22 µM), without a hit: at the top dose activation, negative = inhibition, hits mostly activators. 2.8% of 320,000 active. AID 485297; further: % of control where 0% means no effect; nearly all actives have a fitted effect of over 60% in size
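Stable Rab9-luc Huh7, 1500 cells/well, 2 h settle; cmpd in DMSO, 24 h, 37 °C/5% CO2; luciferase reagent 10 min RT; luminescence.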
SMN2 splice up = enhancers of SMN2 splice variant expression; HEK293 SMN2-luciferase splicing reporter, luminescence, 30-36 h; Potency, µM (doses to about 46.1 µM), inactives show at the highest dose activity change, positive = activation, actives largely listed as activators; 2.8% of 210,000 active; AID 1458; further: % of control where 0% means no effect; nearly all actives have a fitted effect of over 55% in size
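HEK293 cells carry an SMN2 […]–luciferase reporter in which exon 7 inclusion puts luciferase in frame. Cells were plated 10-12 h before compound addition, then incubated 30-36 h at 37C. ONE-Glo luminescence was read; sodium butyrate at 4.5 mM final served as control.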
Starred values were filed as active, the others as inactive; ? = inconclusive; nt = not tested or not shown. This is a sample that favours compounds with a hit; in the whole collection about 9.3% have one here. The call rests on the fitted dose curve; in most records, active means well fitted curve in the direction sought with a large enough effect; inconclusive means small, poorly fitted or top-dose-only effect, or another doubt; inactive means no such curve, though single readings can be large; an effect the other way counts as inactive or inconclusive. Potency means the concentration at half of the fitted maximal effect.

SMILES	FLuc modulator	ELG1 repair inh	NPC1 prom act	ELG1 genotox	Rab9 promoter act	SMN2 splice up
CCN(Cc1ccncc1)C(=O)c1cccc(S(=O)(=O)N2CCCCC2)c1	nt	?	nt	0.4%	nt	nt
COC(=O)c1cc(Nc2cc(C)c3c(O)cccc3n2)cc(C(=O)OC)c1	?	?	9.5%	-5.7%	0.0%	nt
O=C(Nc1ccc2c(c1)C(=O)NC2=O)c1ccc2ncsc2c1	?	?	?	?	?	11.2µM*
CC(=O)c1cccc(NC(=O)c2ccc3c(c2)OCO3)c1	26.9µM*	?	?	15.8%	?	nt
CCn1c(SCC(=O)N2CCCCC2C)nc2c1c(=O)n(C)c(=O)n2C (centres undefined)	-1.2%	8.0%	-0.5%	-13.4%	-2.1%	nt
CCOc1ccc(NC(=O)c2[nH]c(C)c(C(C)=O)c2C)cc1	15.1µM*	?	?	?	?	nt
O=C(/C=C/c1cccc([N+](=O)[O-])c1)N(c1ccccn1)c1ccccn1	-0.2%	-3.1%	-2.8%	0.7%	1.7%	nt
CC(=O)Nc1cccc(C(=O)/C=C/c2ccc(N(C)C)cc2)c1	2.69µM*	?	2.2%	?	24.8%	5.3%
CCN1/C(=C\C=C(C(C)=O)C(C)=O)Sc2ccccc21	-17.9%	?	-7.6%	18.9%	-1.9%	17.0%
CCOc1ccc(C(=O)N/N=C/c2ccc(SC)cc2)cc1	-8.0%	2.7%	2.4%	7.3%	-4.2%	?
COc1ccc(NC(=O)C(C)n2nnc3sc(-c4ccccc4)cc3c2=O)cc1Cl (centres undefined)	6.01µM*	nt	nt	nt	nt	-1.1%
COc1ccc(-c2csc(Nc3ncccn3)n2)cc1C	-16.4%	?	0.708µM*	?	0.178µM*	nt
COc1ccc2nc(NCc3cccnc3)sc2c1	?	?	23.2%	13.1%	?	nt
O=C(Nc1cccc(NC(=O)c2ccc([N+](=O)[O-])o2)c1)c1ccco1	-18.7%	11.6µM*	-6.8%	-17.7%	-13.9%	nt
Cc1[nH]c2ccccc2c1N=Nc1c(C)n(C)n(-c2ccccc2)c1=O	-14.2%	13µM*	-0.8%	-9.8%	-1.2%	-4.6%
O=S(=O)(/N=C(/Nc1nc2ccccc2s1)c1ccccc1)c1ccccc1	nt	?	8.9%	20.5%	?	nt
CC1C/C(=C/c2cccs2)C(=O)/C(=C/c2cccs2)C1 (centres undefined)	?	?	-1.4%	-0.2%	7.5%	-16.1%
COc1ccc(/C=C2\Oc3cc(OCC(=O)N4CCC(C(=O)O)CC4)ccc3C2=O)c(OC)c1	6.75µM*	10.1%	0.0%	1.3%	-6.5%	nt
Cc1ncc(CO)c(/C=N/NC(=S)Nc2ccc(C(C)C)cc2)c1O	13.5µM*	?	-7.3%	-1.9%	0.9%	nt
O=c1c2[nH]c3ccc(F)cc3c2ncn1CCCn1ccnc1	3.6%	0.1%	-13.0%	-0.5%	-7.0%	3.8%
COC(=O)CCn1nnc(-c2ccc(C(C)C)cc2)n1	12µM*	?	-18.5%	-5.1%	-27.9%	-21.6%
Cc1ccc2nc(NC(=S)NC(=O)c3cccs3)sc2c1	1.07µM*	?	3.55µM*	?	1.12µM*	?
c1ccc(COc2ccc(Nc3ncnc4nc[nH]c34)cc2)cc1	10.7µM*	?	?	?	?	0.1%
COc1cccc(C(=O)O/N=C(\N)c2ccccn2)c1	0.0757µM*	?	2.51µM*	?	3.16µM*	nt
COCCCNC(=O)c1cccc(NC(=O)c2ccccc2)c1	-3.1%	2.0%	-7.3%	-1.3%	-1.2%	4.1%
SMILES	FLuc modulator	ELG1 repair inh	NPC1 prom act	ELG1 genotox	Rab9 promoter act	SMN2 splice up
COc1cc(/C=C2\SC(N)=NC2=O)cc(Br)c1O	-10.2%	?	0.0%	1.9%	-3.4%	nt
COc1ccc(-n2nc(C(=O)NCC(=O)NC(C)C)c3ccccc3c2=O)c(OC)c1	-0.3%	3.8%	3.8%	-0.8%	0.9%	nt
Cc1ccc(/C=C2\Oc3cc(OCC(=O)NN)ccc3C2=O)o1	2.13µM*	12.0%	0.7%	0.2%	-5.1%	nt
Cc1ccccc1N1CCN(Cc2cccc(C(=O)O)c2)CC1	2.1%	-7.4%	0.6%	1.1%	-3.3%	nt
O=C(/C=C/c1ccc(O)c([N+](=O)[O-])c1)c1ccc2ccccc2c1	7.57µM*	2.5%	22.5%	0.0%	1.7%	nt
Cc1cccc(C(=O)Nc2ccc(NC(=O)c3ccccc3)cc2)c1	23.9µM*	-15.3%	-0.6%	-6.2%	-0.9%	nt
COc1cc(CC(=O)NNC(=O)c2cccs2)cc(OC)c1OC	nt	-1.2%	nt	0.3%	nt	nt
CCOc1ccc(-c2nnc(SCC(=O)Nc3cccc(C#N)c3)o2)cc1	19µM*	nt	nt	nt	nt	nt
COc1ccc(Cl)cc1NC(=O)CSc1nc(N2CCOCC2)nc(N2CCOCC2)n1	0.3%	25.9µM*	3.0%	-13.2%	-0.1%	nt
CC(=O)Nc1ccc(-c2csc(Nc3ccccn3)n2)cc1	?	?	0.501µM*	?	0.447µM*	nt
CC(=O)Nc1ccc(NC(=O)c2cc(=O)c3ccccc3o2)cc1	1.2%	?	14.5%	-18.8%	-0.3%	-2.4%
COc1cccc(/C=C2\SC(=S)N(NC(=O)c3ccncc3)C2=O)c1	2.0%	-15.5%	0.5%	0.7%	-2.8%	nt
Cc1cc(N2CCN(C)CC2)nc2ccc(NC(=O)Nc3ccccc3)cc12	4.78µM*	nt	nt	nt	nt	nt

High-throughput results: PubChem, National Center for Advancing Translational Sciences (NCATS)
